Growth data for seven compounds are collected here from PubChem BioAssay (NCI).

Some test systems named below: DU-145 prostate; K-562 leukemia; MALME-3M melanoma; MDA-MB-231 breast; RXF 393 renal; SF-268 CNS; SF-295 CNS; SF-539 CNS; UACC-257 melanoma; M14 melanoma; HCT-15 colon; HT29 colon; SNB-75 CNS; SNB-19 CNS; U251 CNS; PC-3 prostate; SK-MEL-5 melanoma; UACC-62 melanoma; LOX IMVI melanoma; SK-MEL-28 melanoma.
Common to all, as to assay: NCI-60 one-dose screen, 48 h (100 = growth as untreated, 0 = no growth, -100 = all killed)
Settings in all cases: 10 µM unless noted

This is part of a sample that, as a whole, favours compounds with a hit. Of some 83,000 tested, about 20% had one in any assay.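 Plates (96-well) were seeded with cells, treated with compound at one concentration, and incubated for 48 hours before percent growth was determined.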 Values without a mark were called inactive. Active and inactive are the calls of the source. The calls were made as follows: active = growth percent below 10; inactive = the rest.

Consider `O=c1c2cc(F)ccc2sc2c(Nc3cccnc3)nc3ccccc3c12`, for which the growth in the test with DU-145 prostate was 107%; in the test with K-562 leukemia, 86.4%; with MALME-3M melanoma, 103%; in the test with MDA-MB-231 breast it was 72.2%; with RXF 393 renal it was 88.4%; in the test on SF-268 CNS it was 89.5%. Further, the growth was 95.2% with SF-295 CNS; 82.1% in the test on SF-539 CNS; 97.8% in the test with UACC-257 melanoma; 104% with M14 melanoma; 87.2% with HCT-15 colon; 110% in the test on HT29 colon. The growth is 71.9% with SNB-75 CNS; 94.1% in the test with SNB-19 CNS; 70.2% in the test on U251 CNS; 88.9% in the test on PC-3 prostate; 88.9% with SK-MEL-5 melanoma; 101% with UACC-62 melanoma. Moreover, the growth with LOX IMVI melanoma was 89.4%; in the test on SK-MEL-28 melanoma, 103%.
As for `N#Cc1c(-c2ccccn2)[nH]c(=S)[nH]c1=O`, the growth with DU-145 prostate is 105%; in the test on K-562 leukemia, 97%; with MALME-3M melanoma, 108%; with MDA-MB-231 breast it was 117%; in the test with RXF 393 renal, 110%; in the test with SF-268 CNS, 101%. Also, the growth in the test with SF-295 CNS is 99.1%; with SF-539 CNS, 97.3%; with UACC-257 melanoma, 109%; in the test with M14 melanoma, 97.6%; in the test with HCT-15 colon, 96.7%; with HT29 colon, 96%. Moreover, the growth with SNB-75 CNS was 105%; in the test with SNB-19 CNS it was 126%; with U251 CNS, 99.8%; in the test on PC-3 prostate, 103%; in the test on SK-MEL-5 melanoma, 106%; in the test on UACC-62 melanoma it was 118%. The growth in the test with LOX IMVI melanoma was 104%; in the test on SK-MEL-28 melanoma it was 112%.
With `COc1ccc(C2=NN(C(=O)c3cc(OC)c(OC)c(OC)c3)C(c3ccc(Cl)cc3)C2)cc1OC` (stereo not given), the growth was 7.23% (active) in the test with DU-145 prostate; 4.27% (active) in the test on K-562 leukemia; 63.1% in the test on MALME-3M melanoma; 47.6% in the test on MDA-MB-231 breast; 22.6% in the test with RXF 393 renal; 37.6% in the test on SF-268 CNS. The growth in the test on SF-295 CNS was -4.6% (active); in the test on SF-539 CNS, -3.19% (active); in the test on UACC-257 melanoma, 54.5%; in the test on M14 melanoma it was 6.09% (active); in the test with HCT-15 colon it was 9.3% (active); with HT29 colon, 15.2%. Moreover, the growth with SNB-75 CNS is 21.9%; with SNB-19 CNS it was 29.1%; in the test on U251 CNS, 24%; with PC-3 prostate it was 26.5%; in the test with SK-MEL-5 melanoma, 9.51% (active); in the test on UACC-62 melanoma, 31.1%. The growth in the test with LOX IMVI melanoma was 31.3%; in the test on SK-MEL-28 melanoma, 46.1%.
Take `Cc1ccc(C(=NN=C(N)N)c2ccc(C)cc2)cc1`: the growth is -16.6% (active) in the test with DU-145 prostate; 5.03% (active) with K-562 leukemia; 40.4% in the test with MALME-3M melanoma; -11.3% (active) with MDA-MB-231 breast; -16.1% (active) with RXF 393 renal; 16.7% with SF-268 CNS. Besides, the growth in the test with SF-295 CNS is 0.547% (active); in the test on SF-539 CNS it was -2.53% (active); with UACC-257 melanoma, 25.9%; with M14 melanoma, -74.7% (active); in the test with HCT-15 colon it was 11.6%; in the test with HT29 colon, 0.831% (active). The growth in the test with SNB-75 CNS is -1.11% (active); in the test on SNB-19 CNS, 30.4%; with U251 CNS, 6.36% (active); in the test on PC-3 prostate, 16.3%; in the test on SK-MEL-5 melanoma, -68.6% (active); in the test on UACC-62 melanoma, 31.6%. Further, the growth was -28.3% (active) in the test with LOX IMVI melanoma and 21.4% with SK-MEL-28 melanoma.
Turning to `N#Cc1c(N)nc(NCCO)nc1-c1ccc(F)cc1`, the growth was 113% in the test on DU-145 prostate; 91.4% in the test on K-562 leukemia; 108% in the test on MALME-3M melanoma; 104% in the test with MDA-MB-231 breast; 93.5% in the test with RXF 393 renal; 103% with SF-268 CNS. Also, the growth is 99.1% with SF-295 CNS; 98.6% in the test with SF-539 CNS; 90.6% with UACC-257 melanoma; 105% in the test on M14 melanoma; 99.9% in the test with HCT-15 colon; 95.9% in the test with HT29 colon. The growth was 79.2% with SNB-75 CNS; 104% in the test on SNB-19 CNS; 90.2% with U251 CNS; 92.9% in the test on PC-3 prostate; 95% in the test with SK-MEL-5 melanoma; 95% with UACC-62 melanoma. For the same compound, the results for the growth in the test on LOX IMVI melanoma and with SK-MEL-28 melanoma were 90.8% and 112%, respectively.
Regarding `COC(=O)[C@]12CC[C@@H](C)[C@H](C)[C@@H]1C1=CC[C@@H]3[C@@]4(C)C(C=O)=C[C@@](C)(COC(C)=O)[C@@H]4C(=O)C[C@@]3(C)[C@]1(C)CC2`, the growth with DU-145 prostate was 42.6%; in the test on K-562 leukemia, 24.3%; in the test with MALME-3M melanoma, 65.7%; with MDA-MB-231 breast, 46.8%; with RXF 393 renal, 55.8%; in the test with SF-268 CNS, 42.2%. Further, the growth in the test on SF-295 CNS was 32.1%; with SF-539 CNS, 53.7%; in the test with UACC-257 melanoma, 37.8%; in the test on M14 melanoma, 19.5%; in the test with HCT-15 colon, 21.5%; with HT29 colon it was 23.8%. Moreover, the growth was 33.5% with SNB-75 CNS; 37.4% with SNB-19 CNS; 27.1% with U251 CNS; 13.3% in the test on PC-3 prostate; 51.9% with SK-MEL-5 melanoma; 42.1% in the test with UACC-62 melanoma. The growth is 33.5% with LOX IMVI melanoma and 65.5% in the test with SK-MEL-28 melanoma.
With `CSc1n(Cc2ccc3ccccc3c2)c(C)c[n+]1Cc1ccc2ccccc2c1`, the growth in the test on DU-145 prostate was -12.8% (active); with K-562 leukemia, 8.26% (active); in the test on MALME-3M melanoma it was -25.1% (active); in the test with MDA-MB-231 breast, -30.8% (active); in the test with RXF 393 renal, -26.1% (active); in the test on SF-268 CNS it was -11.7% (active). Also, the growth in the test on SF-295 CNS is -23.3% (active); with SF-539 CNS it was 8.44% (active); with UACC-257 melanoma, -41.5% (active); in the test on M14 melanoma, -14.3% (active); in the test with HCT-15 colon it was 24.4%; with HT29 colon, -11.2% (active). Besides, the growth in the test with SNB-75 CNS was -32.4% (active); in the test on SNB-19 CNS it was 3.42% (active); in the test with U251 CNS, 2.53% (active); with PC-3 prostate, 0.0083% (active); with SK-MEL-5 melanoma, -95.8% (active); in the test on UACC-62 melanoma, -56.2% (active). Moreover, the growth with LOX IMVI melanoma was -91.5% (active); in the test with SK-MEL-28 melanoma it was -9.19% (active).
